Source: PubChem BioAssay (National Center for Advancing Translational Sciences (NCATS))
The list is not random: actives were taken first. Their share in the collection is about 8.8%.
HTT aggregate: inhibitors of mutant huntingtin aggregate formation in PC12 cells; PC12 HttQ103-GFP aggregates, Acumen cytometry, 40 h; Potency, µM (top dose mostly 46.1 µM), inactives show top-dose activity change, negative = inhibition, hits mostly inhibitors; hit rate 1.1% among 220,000; AID 1688; also: % is scaled to controls: 0 for no effect and ±100 for the full control effect; nearly all actives have a fitted effect of over 60% in size
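Aggregates are detected as GFP objects 1–25 µm with signal 6 STDEV over background in lysates of induced PC12 cells. These carry Huntingtin exon 1 with 103 glutamines fused to GFP under an ecdysone promoter; compounds titrated.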
HTT ATP protect: Huntington cell model cytoprotection by ATP luminescence; PC12 HTT-Q103 induced, cytoprotection, ATP luminescence, 40 h; Potency, µM (doses to about 56.4 µM), without a hit: cytoprotection (ATP increase), usual class: activators; hit rate 0.14% among 230,000; also: % of control where 0% means no effect; nearly all actives have a fitted effect of over 45% in size
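Cells were plated at 1500 per well in phenol red-free DMEM with 5% equine and 5% calf serum. Tebufenozide (100 nM final) and compounds were added, then ATPlite reagent, and luminescence was read.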
ALDH1A1 block: ALDH1A1 (human) enzyme inhibition | Purified ALDH1A1, NADH fluorescence, propionaldehyde substrate | Potency, µM (doses to about 75.3 µM), without a hit: top-dose activity, negative = inhibition, usual class: inhibitors | hit rate 7.3% among 220,000; active = well fitted inhibition curve with a large enough effect, not every such curve was filed as active; inconclusive = small, poorly fitted or top-dose-only effect, or another doubt; inactive = no such curve, though single readings can be large or run the other way;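 also: plate controls were no enzyme wells and a reference inhibitor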
Target sequence (P00352 whole entry, looked up): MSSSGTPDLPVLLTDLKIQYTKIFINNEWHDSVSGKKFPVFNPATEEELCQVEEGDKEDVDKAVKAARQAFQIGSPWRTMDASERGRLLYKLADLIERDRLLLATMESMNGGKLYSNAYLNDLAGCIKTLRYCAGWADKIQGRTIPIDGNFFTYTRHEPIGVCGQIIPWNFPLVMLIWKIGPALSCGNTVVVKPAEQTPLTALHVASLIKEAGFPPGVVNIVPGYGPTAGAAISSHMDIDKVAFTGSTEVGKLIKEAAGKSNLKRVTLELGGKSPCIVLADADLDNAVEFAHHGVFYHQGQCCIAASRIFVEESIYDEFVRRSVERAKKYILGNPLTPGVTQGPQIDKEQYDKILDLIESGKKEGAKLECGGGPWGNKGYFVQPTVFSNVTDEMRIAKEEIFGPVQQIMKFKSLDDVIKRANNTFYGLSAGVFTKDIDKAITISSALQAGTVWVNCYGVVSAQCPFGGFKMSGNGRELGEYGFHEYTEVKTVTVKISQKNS
Lamin A splicing: changes lamin A minigene splicing in HeLa cells | AID 1487 | HeLa LMNA splicing GFP/RFP minigene ratio, 48 h | hit rate 0.01% among 200,000 | Potency, µM (titrated, usually from 46.1 µM), inactives show at the highest dose ratio change, negative = inhibition, usual class: inhibitors; active = well fitted inhibition curve with a large enough effect in the signal ratio, with a control signal flat, not every such curve was filed as active; inconclusive = small, poorly fitted or top-dose-only effect, or effect the other way, or a change in a side signal; the % refers to the signal ratio; also: % is scaled to controls: 0 for no effect and ±100 for the full control effect
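S3 HeLa stable clones carrying a lamin A-EGFP splicing minigene plus DsRed2 were seeded at 600 cells/well in Opti-MEM with 2% FBS, pin-dosed and incubated 48 h at 37°C. Acumen cytometry (488 nm) gave the GFP/RFP total-intensity ratio.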
HPGD block: inhibitors of human 15-hydroxyprostaglandin dehydrogenase (HPGD); Potency, µM, inactives show at the top dose activity change, negative = inhibition, usual class: inhibitors; hit rate 4.3% among 150,000; purified HPGD, NADH fluorescence kinetic, PGE2 substrate; P15428; active = well fitted inhibition curve with a large enough effect, not every such curve was filed as active; inconclusive = small, poorly fitted or top-dose-only effect, or another doubt; inactive = no such curve, though single readings can be large or run the other way; also: % is scaled to controls: 0 for no effect and ±100 for the full control effect
Target sequence (P15428 whole entry, looked up): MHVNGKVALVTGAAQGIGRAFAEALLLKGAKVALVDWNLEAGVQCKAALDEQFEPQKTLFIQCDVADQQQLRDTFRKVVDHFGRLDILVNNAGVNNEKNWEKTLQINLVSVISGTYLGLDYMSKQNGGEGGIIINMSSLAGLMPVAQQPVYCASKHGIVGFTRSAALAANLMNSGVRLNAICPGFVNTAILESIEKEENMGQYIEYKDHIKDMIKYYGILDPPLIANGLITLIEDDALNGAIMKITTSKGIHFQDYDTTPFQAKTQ
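NADH formation kinetics: reaction with 30 uM PGE2 and 1 mM NAD+ (final), 20 nM enzyme, Tris-HCl pH 8 with Tween 20, after 15 min compound preincubation at room temperature. Fluorescence change, last versus first of five reads.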
* = called active by the depositor; u = inconclusive; x = not tested or not shown; ! = not active in a repeat; [ ] = dose if it differs, or a comment. Unless noted, calls follow the shape of the dose curve; as a rule, active = well fitted curve in the direction sought with a large enough effect; inconclusive = small, poorly fitted or top-dose-only effect, or another doubt; inactive = no such curve, though single readings can be large; an effect the other way counts as inactive or inconclusive. Potency is read from the fitted curve at half-maximal effect.

SMILES	HTT aggregate	HTT ATP protect	ALDH1A1 block	Lamin A splicing	HPGD block
O=C(O)CCCN1C(=O)/C(=C\c2ccco2)SC1=S	21.8%[9.22 µM]	10.1%[10 µM]	u	3.1%[46 µM]	x
O=C(CSc1nnnn1-c1ccccc1)N1CCc2ccccc2C1	-1.4%	5.2%	20µM*	-3.2%	-9.7%
Clc1cc(Cl)c2nc(N3CCCCC3)sc2c1	-25.9%	-19.7%	22.4µM*	-6.7%	22.4µM*
COc1cc2nc(N(C)CCCNC(=O)[C@@H]3CCCO3)nc(N)c2cc1OC	11.5%[20.6 µM]	3.3%[40.3 µM]	u	u	u
COc1ccc(/C=C(\C#N)C(=O)Nc2cc(S(=O)(=O)N3CCOCC3)ccc2N2CCCC2)cc1	-0.1%	-18.3%[10 µM]	10µM*	5.5%	12.6µM*
Cc1cc(SCC(=O)OCC(=O)N2CCN(C(=O)c3ccco3)CC2)c(C)cc1Br	-11.8%	-25.7%[10 µM]	31.6µM*	7.7%	-12.7%
O=C(c1ccccc1)c1ccc(N2CCOCC2)c(F)c1	-8.6%	-11.7%	-2.0%	2.4%	25.1µM*
CC(C)CNC(=O)CC(=O)N/N=C/c1ccc(F)cc1	-12.1%	x	2.1%	2.6%	-10.6%
COc1ccc(CNC(=O)/C=C/c2ccc(S(=O)(=O)NCc3ccco3)cc2)cc1OC	-20.8%	9.9%[10 µM]	45.3%	u	-8.7%
COc1ccccc1CN(Cc1c(Cl)cccc1Cl)S(=O)(=O)c1ccc(Br)cc1	x	x	x	-18.8%[46 µM]	x
CCOc1cccc(-c2nnc3n2N=C(c2cc(OC)ccc2OC)CS3)c1	-15.1%	-48.0%[10 µM]	28.2µM*	u	25.1µM*
Cc1ccccc1COc1ccc(/C(O)=C2/C(=O)C(=O)N(CCCn3ccnc3)C2c2ccco2)cc1 (configuration not stated)	-10.1%	-19.8%	11.2µM*	5.8%	-26.5%
CCCN1C(=O)C(Cc2nc3ccccc3c(=O)n2C)c2ccccc21 (configuration not stated)	9.5%	-20.3%	0.282µM*	8.4%	-6.1%
Cc1ccc(-n2sc3ccccc3c2=O)cc1S(=O)(=O)N1CCCCC1	u	-4.0%[10 µM]	2.24µM*	u	1µM*
O=C(Nc1ccc(OC(F)F)c(Cl)c1)Nc1ccc2c(c1)OCO2	11.2µM*	-1.8%[10 µM]	-0.4%	u	-6.8%
CCSc1nnc(NC(=O)c2ccc3ccccc3n2)s1	8.5%	-60.4%	u	u	-24.4%
O=C1CCCC(=O)C1=Cc1c[nH]c2ccccc12	-6.8%	11.3%	u	u	22.4µM*
CCOC(=O)CC(=O)CSc1[nH]c(=O)cc(C)c1C#N	15.6%	-2.3%	-1.2%	-1.9%	14.1µM*
CCNc1ncc2nc(CCc3ccccc3)c(=O)n(Cc3ccc(F)cc3)c2n1	x	-36.8%	u	u	x
Cn1cccc1C(=O)N1CCC[C@@]2(CCN(c3ccccn3)C2)C1	x	4.8%	-13.1%	x	-15.5%
C=CCNC(=S)Nc1sc2c(c1C(=O)OCC)CC(C(C)C)OC2 (configuration not stated)	u	-64.8%	11.2µM*	-25.6%	-29.1%
Cc1nn2c(=O)cc(COC(=O)c3ccc(F)cc3)nc2s1	x	x	x	12.8%[46 µM]	x
CCN(CC)S(=O)(=O)c1ccc(C(=O)NCc2ccc(C)cc2)cc1	9.1%	-42.6%	10µM*	-2.1%	0.2%
COCCCn1nnnc1SCC(=O)Nc1ccc2c(c1)OCCO2	-10.2%[9.22 µM]	-5.1%[10 µM]	12.6µM*	u	x
Cc1ccc(S(=O)(=O)NCCN=C(CN2CCCC2)NS(=O)(=O)c2ccc(C)cc2)cc1	u	-24.8%	4.47µM*	3.9%	0.7%
SMILES	HTT aggregate	HTT ATP protect	ALDH1A1 block	Lamin A splicing	HPGD block
O=C(CSc1ncn[nH]1)Nc1cc(S(=O)(=O)N2CCCC2)ccc1Cl	-3.7%	-14.5%	15.8µM*	x	x
COc1cc(C(=O)NCc2nnc(SCC(=O)N3CCOCC3)o2)cc(OC)c1OC	12.8%	6.7%	9.7%	16.2%[9.22 µM]	x
Cc1ccc(OCC(=O)Nc2cccc(C(=O)OCc3cc(=O)n4cc(C)sc4n3)c2)cc1	x	x	x	12.1%[46 µM]	x
Cc1cc(C(=O)N2CCCC(CNS(=O)(=O)c3cccs3)C2)nn1C (configuration not stated)	-3.6%[9.22 µM]	3.7%[10 µM]	17.8µM*	u	x
C=C1c2cccc(C(F)(F)F)c2O[C@H](C(=O)OCC)[C@@H]1CCCCCC	x	4.9%	3.5%	x	-0.2%
C=CCn1c(SCC(=O)N(C)C2CCS(=O)(=O)C2)nc2ccccc2c1=O (configuration not stated)	19.2%	21.1%[10 µM]	3.7%	10.1%[46 µM]	x
O=C(OCn1ncc(Br)c(Br)c1=O)c1ccccc1Cl	u	-80.3%	0.398µM*	u	u
CCOC(=O)CCCCN(Cc1ccccc1F)S(=O)(=O)c1ccc(F)c(C(=O)Nc2cc(Cl)cc(Cl)c2)c1	x	x	x	-21.1%[46 µM]	x
COc1ccc(-n2nc(C#N)c(Cl)cc2=O)cc1	25.1µM*	-2.8%[10 µM]	u	u	x
CCCCC(=O)NC(=S)Nc1nnn(CCC)n1	2.0%	-7.5%	0.501µM*	u	x
C=CCn1c(SCC(=O)Nc2cc3oc4ccccc4c3cc2OC)nnc1-c1cnccn1	-20.0%	1.2%	28.2µM*	-0.8%	x
O=C(Cc1ccccc1)NN1C(=O)c2ccccc2C1=O	-9.0%[9.22 µM]	-5.5%[10 µM]	3.2%	x	x
CCNc1ncc2nc(-c3ccccc3)c(=O)n(C[C@H]3CCCO3)c2n1	x	0.7%	u	u	x
O=C(CCNS(=O)(=O)c1ccc2c(c1)CCN2C(=O)C1CC1)Nc1ccc(F)cc1F	x	x	x	1.2%[46 µM]	x
CCc1ccc(NC(=O)C(=O)NCCc2csc(-c3cccc(F)c3)n2)cc1	x	x	x	11.9%[46 µM]	x
Cc1cc2oc(=O)cc(CN3CCN(Cc4ccccc4)CC3)c2cc1Cl	22.3%	-5.3%	u	u	u
CCc1nn2cc(C(=O)c3cc(C)ccc3O)cnc2c1-c1ccc(F)cc1	-17.8%	-24.6%[10 µM]	u	u	15.8µM*
Cc1ccc(OCCC(=O)OCC(=O)Nc2cc(S(=O)(=O)N(C)C)ccc2C)cc1	5.1%	-29.7%	3.98µM*	-15.2%[46 µM]	x
COc1ccc(CNC(=O)NC(C)(C)c2cccc(C(C)(C)NC(=O)NCc3ccc(OC)cc3)c2)cc1	10.9%	9.0%[10 µM]	13.5%	-15.4%	-6.0%
Fc1ccc(-n2[nH]nnc2=S)cc1N1CCCC1	-8.7%	-25.5%[0.074 µM]	14.1µM*	3.4%	17.8µM*
Nc1nc(SCc2ccccc2Cl)[nH]c(=O)c1-c1ccccc1	0.4%	-1.3%[1.9 µM]	-4.6%	u	-13.8%
CCCCC(=O)Nc1ccc(C(=O)N2CCN(C)CC2)cc1	0.7%	10.0%[10 µM]	u	-8.5%	14.1µM*
